Bioassay records as filed in PubChem.
NR3A LBD binder: NR3A (human) ligand-binding domain modulation. NR3A LBD differential scanning fluorimetry, Tm shift; 0% = protein alone, 100% = glycine-bound protein. Tm shift relative to glycine control, % at 25 µM. 2.5% of 340,000 active. AID 1259313;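 active = melting temperature shift of at least 10% of the positive control shift, at one fixed dose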
NadD block: blocks S. aureus nicotinate mononucleotide adenylyltransferase. inhibition, % at 20 µM. purified NadD enzyme, colorimetric absorbance read-out. AID 602399. 0.78% of 360,000 active; in the data active = inhibition above about 26%
Vif inh: blocks HIV Vif function; inhibition, % at 7.49 µM; 0.35% of 340,000 active; HEK293T cells, Vif self-association by quenched fluorescence, imaging, 24 h; in the data active = inhibition above about 50%, passing the limit was not always enough; inconclusive = no clear call, values can overlap the other calls; inactive = below about 31%
esBAF inh: blocks esBAF chromatin remodeling in mouse ES cells. Bmi1-luciferase knock-in reporter, 24 h; 100% = twice the neutral-well signal. reporter increase, % at 12.5 µM. 2% of 350,000 active; in the data active = activation above about 40%; inconclusive = no clear call, values can overlap the other calls;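 note: 0% = median of the plate's neutral control wells and 100% = double that signal; a rise in the Bmi1 reporter signal indicates esBAF inhibition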
SKN-1 block: inhibitors of C. elegans SKN-1. C. elegans VP596 Pgst-4::GFP/RFP ratio, acrylamide-induced, 24 h. inhibition, % at 21.8 µM. 0.49% of 360,000 active. AID 624304;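 active = interference check ratio from 0.5 to 1.5 plus GFP to RFP signal ratio inhibition reaching or exceeding a fixed threshold, cut at about 30% in these data, passing the limit was not always enough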
SMARCA2 activ: SMARCA2 function activation, primary screen | activation, % at 9.1 µM | MG213 cells, MMTV-luciferase reporter, dexamethasone, overnight | 1% of 370,000 active | AID 652017; in the data active = activation above about 7.8%;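 note: 0% = vehicle wells and 100% = reference activator wells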
* marks the source's active call; other numbers are inactive results; ? = inconclusive; . = no result given. A selection: hits, their analogues and other compounds. The true share with any hit is near 5.2%.

SMILES	NR3A LBD binder	NadD block	Vif inh	esBAF inh	SKN-1 block	SMARCA2 activ
Cc1ccc(-c2cc(C(=O)N/N=C/c3c(C)nn(-c4ccccc4)c3C)[nH]n2)cc1	.	3.0	?	-1.6	47.2*	1.5
O=C(COC(=O)c1ccco1)c1ccc2ccccc2c1	10.2*	-6.0	8.9	.	14.9	2.0
COc1ccc(NC(=O)Nc2cccc3c2O[C@@H](CN(C)S(=O)(=O)c2cccs2)[C@H](C)CN([C@@H](C)CO)C3=O)cc1	.	.	.	-6.1	.	.
CCCNC(=O)c1ccc2c(=O)c(O)c(-c3ccc(C)cc3)[nH]c2c1	-6.9	-1.2	-3.6	-54.4	8.6	-0.9
CO[C@H]1CC[C@@H]2CCN(C)C(=O)[C@H](C)[C@H](OC)CN(C)C(=O)c3cc(C#N)ccc3OC[C@H]1O2	.	.	.	-3.4	.	.
Cc1nn(-c2ccccc2Cl)c(Cl)c1/C=N/Nc1cccc(C(=O)O)c1	10.2*	0.3	-1.6	.	6.6	3.3
Cc1cc(C(=O)N/N=C/c2c(C)[nH]c3ccccc23)n[nH]1	-11.6	0.2	-2.0	.	4.6	-4.9
CCC(NC(=O)c1cc(COc2ccc(Cl)cc2OC)on1)c1ccncc1 (stereo not given)	0.8	-3.5	-5.5	67.7*	22.9	5.2
Cc1cccc(-c2nnc(SCc3ccccc3)o2)c1	2.1	4.0	-3.4	62.5*	15.7	2.4
CCC(=O)N[C@H]1C=C[C@@H](CC(=O)OC)O[C@H]1CO	.	.	.	4.5	.	.
O=C(CCCN1C(=O)c2ccccc2C1=O)NCCCN1CCOCC1	3.6	-7.8	0.5	3.1	1.9	-2.0
Cc1sc(NC(=O)c2cccs2)c(C(N)=O)c1C	1.6	0.3	-4.6	88.4*	5.6	5.3
O=C(O)c1ccc(-c2nc(-c3ccc(Cl)cc3Cl)cs2)cc1	0.1	2.8	-4.3	59.7*	9.8	4.4
CCc1nc2oc3ccccc3c(=O)c2c(=O)n1-c1ccc(C)cc1	-1.0	-1.9	-1.3	.	28.1	4.4
CCOc1cc(C)c(Cl)cc1S(=O)(=O)NCc1ccco1	19.6*	0.6	-3.5	-3.5	-11.5	0.5
Cc1nc2ncnn2c(C)c1CCC(=O)N1CCc2ccccc2C1	-1.7	-0.9	-18.6	-5.6	-1.6	7.9*
COc1cccc(C(=O)Oc2ccc3ccc(O)cc3c2)c1	-3.7	.	.	.	.	.
CCOC(=O)c1[nH]nc(C(=O)c2ccc(Br)cc2)c1O	3.1	2.0	-0.6	54.2*	-32.2	-1.8
Cc1noc(C)c1S(=O)(=O)N(C)C[C@H]1Oc2ccc(NC(=O)CCC(F)(F)F)cc2CC(=O)N([C@H](C)CO)C[C@@H]1C	.	.	.	-2.7	.	.
Nc1ccccc1Nc1ccc([N+](=O)[O-])cc1[N+](=O)[O-]	-2.7	-1.3	6.9	.	6.9	-3.3
C[C@@H]1CN([C@@H](C)CO)S(=O)(=O)c2ccc(C3=CCCC3)cc2O[C@@H]1CN(C)C(=O)C1CCC1	.	.	.	-2.8	.	.
COc1ccc(N2CCN(C(=O)COC(=O)[C@@H](NC(=O)OCc3ccccc3)C(C)C)CC2)cc1	0.5	-1.5	-15.7	-6.0	-12.7	-2.7
C[C@H]1CN([C@@H](C)CO)C(=O)c2cc(NS(=O)(=O)c3cn(C)cn3)ccc2O[C@H]1CN(C)Cc1ccc(C(F)(F)F)cc1	.	.	.	-2.2	.	.
CN1[C@@H]2Cn3c(ccc(/C=C/c4ccccc4)c3=O)[C@H]1[C@@H](C(=O)NC1CCC1)[C@@H]2CO	.	.	.	-2.6	.	.
O=C(Nc1cccc(F)c1)c1ccc2ncsc2c1	8.5	-8.7	3.1	15.5	17.9	.
SMILES	NR3A LBD binder	NadD block	Vif inh	esBAF inh	SKN-1 block	SMARCA2 activ
CCCCCCCCCc1nc2sc3c(c2c(=O)n1NC(=O)c1ccccc1[N+](=O)[O-])CC(C)(C)OC3	19.6*	17.6	-15.9	.	-3.7	-1.0
O=C(NCC[C@@H]1CC[C@H](NC(=O)C2CC2)[C@H](CO)O1)Nc1ccc(C(F)(F)F)cc1	.	.	.	-1.7	.	.
CCOCCCNC(=O)C(c1ccc(Cl)cc1)N1CCC2(CC1)OCCO2 (stereo not given)	0.0	0.3	0.4	-16.4	37.0*	-3.8
CCC(=O)Nc1cccc(C(=O)OCC(=O)c2ccccc2Cl)c1	-0.1	-1.6	2.9	50.8*	-4.4	0.9
COc1cc(Cl)ccc1OCc1cc(C(=O)N2CCCC(OC)C2)no1 (stereo not given)	0.3	-3.2	0.1	75.1*	14.8	1.8
COC(=O)CC1=NC(=O)CS1	11.0*	-1.5	.	2.8	-19.2	1.0
O=C(C[C@@H]1CC[C@H]2[C@@H](COC[C@@H](O)CN2Cc2cccc(-c3ccncc3)c2)O1)N1CCOCC1	.	.	.	-0.6	.	.
O=C(/C=C/c1ccc([N+](=O)[O-])cc1)Nc1cccc(C(=O)Nc2ccccc2C(=O)O)c1	16.7*	12.1	5.5	3.5	24.1	-2.1
